According to PubChem BioAssay (Tox21):
Where “and” joins values, the source holds several entries; their conditions need not be identical. Equal entries are not always repeated. Results filed as inconclusive are left out. Where a structure was tested more than once in an assay, its records may differ in their call. Calls of active or inactive are those of the source. Unless noted, the call rests on the fitted dose curve; in most records, active means well fitted curve in the direction sought with a large enough effect in the repeat runs; inconclusive means weak or mixed curves; inactive means no such curve, though single readings can be large; an effect the other way counts as inactive or inconclusive.

Legend:
[1] = qHTS assay to identify small molecule agonists of the sonic hedgehog signaling (Shh) pathway (AID 1259368; calls by dose curve;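 further: NIH/3T3-derived 3T3Gli1-Luc cells carrying a stable Gli1-driven firefly luciferase reporter; series mostly up to about 92 µM; nearly all actives have a fitted effect of over 15% in size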)
Procedure, shortened: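 3T3Gli1-Luc (NIH/3T3 clone, stable Gli1-Luc); 4 hr pre-incubation, then cpd in DMSO 24 hr, 37 C/5% CO2; luciferase reagent 30 min RT; luminescence.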

[2] = qHTS assay to identify small molecule antagonists of the sonic hedgehog signaling (Shh) pathway (AID 1259369; calls by dose curve; further: nearly all actives have a fitted effect of over 45% in size; further: potency means the concentration at half of the fitted maximal effect)
Procedure, shortened: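 3T3Gli1-Luc, conditioned-medium-stimulated, 24hr cpd, 37C/5% CO2; Gli1-driven firefly Luc luminescence after 30min RT with luciferase reagent. Cells plated 4hr before cpd.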

[3] = qHTS assay to identify small molecule agonists of the androgen receptor (AR) signaling pathway in the presence of an antagonist - cell viability counter screen (AID 1259379); further: nearly all actives have a fitted effect of over 25% in size; further: potency means the concentration at half of the fitted maximal effect
Procedure, shortened: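 Cells: MDA-kb2 (MMTV-luc, AR and GR elements), 3,000/well, 5 hr settle. Added: nilutamide 3.0uM final, then compounds (15 conc.). Incubation: 16 hr, 37C, no CO2. Read-out: CellTiter-Fluor, 1 hr, fluorescence.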

[4] = qHTS assay to identify small molecule agonists of the estrogen receptor beta (ER-beta) signaling pathway - cell viability counter screen (AID 1259380); further: nearly all actives have a fitted effect of over 30% in size; further: potency means the concentration at half of the fitted maximal effect
Procedure, shortened: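 HEK293T ER-beta-UAS-bla; 2% CS-FBS; 6 hr pre-plate, 16 hr cpd at 37C/5% CO2; LiveBLAzer read first, then CellTiter-Glo 30 min RT, luminescence.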

[5] = qHTS assay to identify small molecule antagonists of the estrogen receptor beta (ER-beta) signaling pathway - cell viability counter screen (AID 1259382); further: nearly all actives have a fitted effect of over 55% in size; further: potency means the concentration at half of the fitted maximal effect
Procedure, shortened: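 Cells: ER-beta-UAS-bla HEK293T, 2,000/well, 2% CS-FBS, 6 hr settle. Cpd + E2 (1nM final), 16 hr, 37C/5% CO2. Bla FRET substrate 2 hr RT, then CellTiter-Glo 30 min RT, luminescence.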

[6] = biological target: Estrogen receptor (Homo sapiens) (UniProt P03372); experiment: qHTS assay to identify small molecule agonists of the estrogen receptor alpha (ER-alpha) signaling pathway in the presence of an antagonist (AID 1259383; calls by dose curve; further: top concentration of the series differs between compounds; nearly all actives have a fitted effect of over 15% in size)
Procedure, shortened: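 VM7Luc4E2, endog. ER-alpha + 4×ERE-luc; charcoal-stripped FBS, phenol red-free, 5 d; 24hr plating; +10.0nM ICI-182,780 (final); cpds 15 conc, 22hr, 37C/5% CO2; ONE-Glo luminescence.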

[7] = qHTS assay to identify small molecule agonists or antagonists of the thyroid stimulating hormone receptor (TSHR) signaling pathway - wild type cell line counter screen (AID 1259384; calls by dose curve)
Procedure, shortened: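 Counter screen in untransfected Hek293: compounds (15-point titration, triplicate) plus phosphodiesterase inhibitor Ro20-1724 added after 18 h plating; 30 min RT. Intracellular cAMP via competitive d2/cryptate immunoassay, 1 h incubation.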

[8] = qHTS assay to identify small molecule agonists of the estrogen receptor alpha (ER-alpha) signaling pathway in the presence of an antagonist - cell viability counter screen (AID 1259386);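 further: cells exposed to compounds for 22 h at 37 °C before the viability read; nearly all actives have a fitted effect of over 30% in size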; further: potency means the concentration at half of the fitted maximal effect
Procedure, shortened: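 VM7Luc4E2, stripped-serum pre-culture 5 d; 24hr plating; +ICI-182,780 10.0nM final; cpds 15 conc, 22hr, 37C/5% CO2; CellTiter-Fluor added at 21hr, fluorescence 1hr later.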

[9] = biological target: Progesterone receptor (Homo sapiens) (UniProt P06401); experiment: qHTS assay to identify small molecule agonists of the progesterone receptor (PR) signaling pathway (AID 1346784; calls by dose curve; further: nearly all actives have a fitted effect of over 30% in size)
Procedure, shortened: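 Using charcoal-stripped serum (2%) to limit endogenous steroids, PR-UAS-bla HEK 293T cells received compounds for 16 hr at 37C after 6 hr plating; beta-lactamase FRET fluorescence was recorded following 2 hr substrate loading at room temperature.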

[10] = qHTS assay to identify small molecule agonists of the progesterone receptor (PR) signaling pathway - cell viability counter screen (AID 1346799; calls by dose curve; further: nearly all actives have a fitted effect of over 45% in size; further: potency means the concentration at half of the fitted maximal effect)
Procedure, shortened: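 Cytotoxicity in PR-bla HEK293T cells: 16 h compound, 37C; CellTiter-Glo added post-FRET read; luminescence after 30 min RT.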

[11] = qHTS assay to identify small molecule antagonists of the TGF-beta/Smad signaling pathway - cell viability counter screen (AID 1346824); further: nearly all actives have a fitted effect of over 50% in size; further: potency means the concentration at half of the fitted maximal effect
Procedure, shortened: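 Cytotoxicity counter-screen run in the same wells as the beta-lactamase Smad reporter read: CellTiter-Glo luminescence after 30 min at room temperature. HEK 293T SBE-bla cells had 5 hr compound exposure at 37 C with TGF-beta1 (0.25 ng/mL stock).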

[12] = qHTS assay to identify small molecule agonists of the TGF-beta/Smad signaling pathway (AID 1346859; active means well fitted activation curve with a large enough effect in the signal ratio in the repeat runs, not every such curve was filed as active; the % refers to the signal ratio; further: series mostly up to about 77 µM)
Procedure, shortened: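 Stable Smad binding element-beta-lactamase HEK 293T cells; 5 hr compound exposure at 37 C under 5% CO2; 2 hr room-temperature substrate step; fluorescence excited at 405 nm, collected at 460 nm and 530 nm.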

[13] = qHTS assay to identify small molecule antagonists of the progesterone receptor (PR) signaling pathway - cell viability counter screen (AID 1346798); further: nearly all actives have a fitted effect of over 50% in size; further: potency means the concentration at half of the fitted maximal effect
Procedure, shortened: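 ATP content as viability readout: CellTiter-Glo luminescence, 30 min room temperature, in PR-UAS-bla HEK293T cells after 16 hr compound/R5020 treatment at 37C and 5% CO2.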

[14] = qHTS assay to identify small molecule agonists of the TGF-beta/Smad signaling pathway - cell viability counter screen (AID 1346829); further: nearly all actives have a fitted effect of over 45% in size; further: potency means the concentration at half of the fitted maximal effect
Procedure, shortened: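 After overnight seating at 37 C and 5% CO2, reporter cells got compounds for 5 hr and FRET substrate for 2 hr; cell viability then came from CellTiter-Glo luminescence.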

[15] = biological target: Androgen receptor (Homo sapiens) (UniProt P10275); experiment: qHTS assay to identify small molecule agonists of the androgen receptor (AR) signaling pathway in the presence of an antagonist (AID 1259381; calls by dose curve; further: nearly all actives have a fitted effect of over 15% in size)
Procedure, shortened: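 MDA-kb2 cells, 3,000/well, rested 5hr at 37C/0% CO2 → nilutamide 3.0uM final or buffer → compounds, 15 conc. → 16hr at 37C → ONE-Glo, 30min RT → luminescence.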

[16] = biological target: Thyrotropin-releasing hormone receptor (Homo sapiens) (UniProt P34981); experiment: qHTS assay to identify small molecule antagonists of the thyrotropin-releasing hormone receptor (TRHR) signaling pathway (AID 1346877; active means well fitted inhibition curve with a large enough effect in the repeat runs, not every such curve was filed as active; further: series mostly up to about 51 µM)
Procedure, shortened: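 Intracellular calcium fluorescence, read kinetically every second over 3 min, reports TRH-evoked signalling in HEK293 cells carrying TRHR. Test compounds were added 5 min ahead of a 1 nM TRH challenge.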

[17] = biological target: Thyrotropin receptor (Homo sapiens) (UniProt P16473); experiment: qHTS assay to identify small molecule antagonists of the thyroid stimulating hormone receptor (TSHR) signaling pathway (AID 1259385; calls by dose curve; further: nearly all actives have a fitted effect of over 20% in size)
Procedure, shortened: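 Antagonist mode: compound-treated TSHR-expressing HEK293 cells were stimulated with 1.5 ng/mL TSH (final) in presence of Ro20-1724 for 30 min at RT. HTRF cAMP detection after 1 h; each compound tested at 15 concentrations, triplicate.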

[18] = biological target: Progesterone receptor (Homo sapiens) (UniProt P06401); experiment: qHTS assay to identify small molecule antagonists of the progesterone receptor (PR) signaling pathway (AID 1346795; active means well fitted inhibition curve with a large enough effect in the signal ratio in the repeat runs, not every such curve was filed as active; the % refers to the signal ratio)
Procedure, shortened: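 Inhibition of R5020-induced (1 nM final) beta-lactamase reporter signal in PR-UAS-bla HEK293T cells was scored by FRET fluorescence after overnight (16 hr) compound treatment.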

Measured: Potency

Chain of Progesterone receptor (Homo sapiens) (P06401 whole entry, looked up): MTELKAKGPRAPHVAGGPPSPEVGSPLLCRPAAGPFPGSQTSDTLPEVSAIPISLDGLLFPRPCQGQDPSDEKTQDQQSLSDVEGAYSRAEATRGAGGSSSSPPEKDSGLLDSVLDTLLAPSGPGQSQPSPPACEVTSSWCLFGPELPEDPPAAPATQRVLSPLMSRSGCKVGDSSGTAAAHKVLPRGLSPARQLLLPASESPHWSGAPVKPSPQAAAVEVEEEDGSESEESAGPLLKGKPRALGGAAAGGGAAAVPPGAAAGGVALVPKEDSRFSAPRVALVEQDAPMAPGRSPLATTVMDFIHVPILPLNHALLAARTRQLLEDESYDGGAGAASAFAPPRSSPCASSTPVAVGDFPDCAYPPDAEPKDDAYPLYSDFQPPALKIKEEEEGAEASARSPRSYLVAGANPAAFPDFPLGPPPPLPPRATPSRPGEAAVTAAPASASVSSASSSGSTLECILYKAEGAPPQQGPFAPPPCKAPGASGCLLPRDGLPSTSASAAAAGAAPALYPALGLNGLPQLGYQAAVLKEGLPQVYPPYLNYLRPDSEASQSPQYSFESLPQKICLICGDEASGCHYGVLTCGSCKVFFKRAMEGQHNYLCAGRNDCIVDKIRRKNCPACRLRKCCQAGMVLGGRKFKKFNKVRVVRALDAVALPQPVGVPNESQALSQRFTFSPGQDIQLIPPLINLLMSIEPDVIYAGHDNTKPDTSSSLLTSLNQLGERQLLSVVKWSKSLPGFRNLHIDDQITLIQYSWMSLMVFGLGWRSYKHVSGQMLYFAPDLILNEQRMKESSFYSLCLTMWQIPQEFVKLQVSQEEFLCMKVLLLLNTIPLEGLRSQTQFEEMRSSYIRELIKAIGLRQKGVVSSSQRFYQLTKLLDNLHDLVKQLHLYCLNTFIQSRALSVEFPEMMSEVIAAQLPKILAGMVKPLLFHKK
Chain of Estrogen receptor (Homo sapiens) (P03372 whole entry, looked up): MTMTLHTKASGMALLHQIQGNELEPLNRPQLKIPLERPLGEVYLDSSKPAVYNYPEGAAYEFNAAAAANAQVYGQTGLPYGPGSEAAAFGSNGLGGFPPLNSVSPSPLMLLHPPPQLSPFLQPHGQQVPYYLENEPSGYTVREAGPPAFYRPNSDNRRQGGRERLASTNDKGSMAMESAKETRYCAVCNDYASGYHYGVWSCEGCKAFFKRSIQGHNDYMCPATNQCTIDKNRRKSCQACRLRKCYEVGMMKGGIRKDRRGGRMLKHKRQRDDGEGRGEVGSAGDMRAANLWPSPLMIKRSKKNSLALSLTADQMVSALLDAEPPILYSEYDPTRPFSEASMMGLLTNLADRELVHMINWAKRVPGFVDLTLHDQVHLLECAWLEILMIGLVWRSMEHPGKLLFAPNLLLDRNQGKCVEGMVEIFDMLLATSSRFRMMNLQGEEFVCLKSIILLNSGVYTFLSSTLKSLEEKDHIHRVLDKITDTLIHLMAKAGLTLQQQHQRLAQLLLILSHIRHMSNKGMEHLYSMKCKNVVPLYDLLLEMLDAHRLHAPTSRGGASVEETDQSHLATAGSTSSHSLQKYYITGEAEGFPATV
Chain of Thyrotropin receptor (Homo sapiens) (P16473 whole entry, looked up): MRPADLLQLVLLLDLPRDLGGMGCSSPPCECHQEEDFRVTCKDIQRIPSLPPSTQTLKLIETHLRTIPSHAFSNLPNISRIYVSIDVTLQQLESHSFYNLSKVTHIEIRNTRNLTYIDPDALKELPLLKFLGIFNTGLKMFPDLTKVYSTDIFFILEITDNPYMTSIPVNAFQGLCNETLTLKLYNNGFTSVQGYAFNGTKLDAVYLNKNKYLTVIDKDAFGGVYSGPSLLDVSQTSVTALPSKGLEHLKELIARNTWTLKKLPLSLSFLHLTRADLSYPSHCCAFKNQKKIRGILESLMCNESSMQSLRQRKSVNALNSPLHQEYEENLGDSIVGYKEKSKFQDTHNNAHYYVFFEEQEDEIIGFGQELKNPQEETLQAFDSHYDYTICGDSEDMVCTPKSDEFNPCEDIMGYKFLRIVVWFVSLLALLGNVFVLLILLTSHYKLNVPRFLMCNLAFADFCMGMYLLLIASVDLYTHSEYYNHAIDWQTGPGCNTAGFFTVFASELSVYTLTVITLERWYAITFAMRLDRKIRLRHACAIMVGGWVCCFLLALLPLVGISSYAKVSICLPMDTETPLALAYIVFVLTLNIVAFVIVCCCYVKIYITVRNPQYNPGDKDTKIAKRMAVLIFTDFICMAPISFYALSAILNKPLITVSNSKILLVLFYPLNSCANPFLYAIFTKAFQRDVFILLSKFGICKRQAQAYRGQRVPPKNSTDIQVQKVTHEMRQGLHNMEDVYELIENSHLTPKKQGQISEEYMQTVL
Chain of Thyrotropin-releasing hormone receptor (Homo sapiens) (P34981 whole entry, looked up): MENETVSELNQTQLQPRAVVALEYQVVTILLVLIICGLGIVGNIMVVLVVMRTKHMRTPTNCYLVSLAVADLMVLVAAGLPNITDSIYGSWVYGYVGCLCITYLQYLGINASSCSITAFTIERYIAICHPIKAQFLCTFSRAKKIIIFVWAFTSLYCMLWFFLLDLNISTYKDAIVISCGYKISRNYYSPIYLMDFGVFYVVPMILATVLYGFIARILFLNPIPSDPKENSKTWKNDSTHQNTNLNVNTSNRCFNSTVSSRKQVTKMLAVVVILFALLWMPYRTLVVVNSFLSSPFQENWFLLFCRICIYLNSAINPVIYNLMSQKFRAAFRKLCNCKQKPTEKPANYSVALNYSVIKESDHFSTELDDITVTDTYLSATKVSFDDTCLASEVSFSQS
Chain of Androgen receptor (Homo sapiens) (P10275 whole entry, looked up): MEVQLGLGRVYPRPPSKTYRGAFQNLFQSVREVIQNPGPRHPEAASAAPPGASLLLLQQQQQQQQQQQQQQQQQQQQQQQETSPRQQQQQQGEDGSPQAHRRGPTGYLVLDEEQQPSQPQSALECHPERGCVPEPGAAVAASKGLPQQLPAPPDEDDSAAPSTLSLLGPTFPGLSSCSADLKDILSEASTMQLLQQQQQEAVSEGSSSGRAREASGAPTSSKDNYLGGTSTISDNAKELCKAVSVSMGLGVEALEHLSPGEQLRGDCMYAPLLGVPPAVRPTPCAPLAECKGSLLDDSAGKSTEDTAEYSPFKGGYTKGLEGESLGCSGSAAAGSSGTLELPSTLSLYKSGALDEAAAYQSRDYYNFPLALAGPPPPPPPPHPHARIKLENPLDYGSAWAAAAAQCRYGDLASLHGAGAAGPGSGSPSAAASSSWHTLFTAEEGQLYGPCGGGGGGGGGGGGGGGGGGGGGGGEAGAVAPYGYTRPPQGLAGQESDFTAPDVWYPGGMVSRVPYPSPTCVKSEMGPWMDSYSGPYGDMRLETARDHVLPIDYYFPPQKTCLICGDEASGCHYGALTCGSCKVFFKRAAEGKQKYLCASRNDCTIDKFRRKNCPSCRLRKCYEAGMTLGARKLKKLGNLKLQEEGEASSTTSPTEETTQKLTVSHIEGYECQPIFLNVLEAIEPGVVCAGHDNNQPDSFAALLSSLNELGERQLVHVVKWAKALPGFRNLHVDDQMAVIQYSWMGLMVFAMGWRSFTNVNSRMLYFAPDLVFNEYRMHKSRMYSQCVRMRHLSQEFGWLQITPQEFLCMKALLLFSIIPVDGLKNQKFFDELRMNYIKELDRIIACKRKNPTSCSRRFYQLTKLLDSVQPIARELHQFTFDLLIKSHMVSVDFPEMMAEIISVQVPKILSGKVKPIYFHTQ

CN[C@H]1CC[C@@H](c2ccc(Cl)c(Cl)c2)c2ccccc21
active: [2] 18.8 µM | [4] 29.8 µM | [5] 18.8 µM
inactive: [1] | [3] | [6] | [7] | [8] | [9] | [10] | [11] | [12]

CC(=O)CCC(=O)O
inactive: [1] | [2] | [3] | [4] | [5] | [6] | [7] | [8] | [13] | [10] | [11] | [14] | [12]

O=C(Nc1ncc([N+](=O)[O-])s1)c1cccs1
active: [3] 26.6 µM | [8] 26.6 µM | [11] 10.7 µM | [14] 15.1 µM
inactive: [2] | [15] | [7] | [9] | [13] | [10] | [12] | [16]

Nc1ccc(O)c([N+](=O)[O-])c1
inactive: [1] | [5] | [6] | [11] | [14] | [12] | [16]
active: [2] 13.5 µM | [3] 27.3 µM | [8] 43.3 µM

CC(C)c1c(C(=O)Nc2ccccc2)c(-c2ccccc2)c(-c2ccc(F)cc2)n1CC[C@@H](O)C[C@@H](O)CC(=O)O
inactive: [1] | [2] | [3] | [7] | [17] | [8] | [11] | [14] | [12] | [16]
active: [4] 11.7 µM and 25.5 µM | [5] 13.2 µM and 32.1 µM | [13] 6.41 µM | [10] 1.48 µM and 227 nM and 2.11 µM

NC(=O)n1c(O)c(C(=O)c2cccs2)c2cc(Cl)ccc21
inactive: [1] | [5] | [6] | [7] | [9] | [11] | [14] | [12] | [16]
active: [2] 10.6 µM | [3] 29.8 µM | [8] 29.8 µM

CC(=O)CC(c1ccccc1)c1c(O)c2ccccc2oc1=O (stereo not given)
27.4 µM (active) and inactive: [2]
inactive: [1] | [3] | [4] | [5] | [8] | [9] | [18] | [13] | [10] | [11] | [14] | [12]

CN1CCC[C@H]1c1cccnc1
inactive: [1] | [2] | [3] | [4] | [5] | [8] | [9] | [18] | [13] | [10] | [11] | [14] | [12] | [16]
